According to PubChem BioAssay AID489008 (National Center for Advancing Translational Sciences (NCATS), 2010):
Results filed as inconclusive are left out. The source made the active and inactive calls. The call rests on the fitted dose curve; in most records, active means well fitted inhibition curve with a large enough effect; inconclusive means small, poorly fitted or top-dose-only effect; inactive means flat fitted curve, though single readings scatter.

Biological target: Ferritin light chain (Equus caballus) (UniProt P02791)
Test: Confirmation Assay for Identification of Novel General Anesthetics; further: nearly all actives have a fitted effect of over 40% in size
Conditions: apoferritin 1-aminoanthracene fluorescence displacement
Outline: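 Competitive displacement of profluorescent 1-aminoanthracene from 10 uM horse-spleen apoferritin in 50% saturated 1-AMA/PBS; 10 min RT, fluorescence Ex 380/Em 535. Normalized to free 1-AMA and complex; four-parameter Hill fit.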
Potency means the concentration at half of the fitted maximal effect.

Chain of Ferritin light chain (Equus caballus) (P02791 2-175 limits assumed): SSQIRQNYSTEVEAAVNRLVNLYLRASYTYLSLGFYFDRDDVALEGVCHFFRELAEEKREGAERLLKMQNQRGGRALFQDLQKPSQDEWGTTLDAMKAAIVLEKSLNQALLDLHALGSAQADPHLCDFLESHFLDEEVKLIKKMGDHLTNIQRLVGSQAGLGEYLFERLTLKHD

| SMILES | Potency |
| --- | --- |
| CCc1ccc(CNC(=O)Cn2nc(-c3ccccc3)ccc2=O)cc1 | 10 µM (active) |
| Cc1ccc(NCc2ccccc2O)c(C)c1 | 12.6 µM (active) |
| COc1cccc(NS(=O)(=O)c2ccc(Br)s2)c1 | 15.8 µM (active) |
| COC1CCCCC1Nc1cc(C)cc(C)c1 (stereo not drawn) | 31.6 µM (active) |
| O=C(Cn1nc(-c2ccccc2)ccc1=O)NCc1ccc(F)cc1 | 6.31 µM (active) |
| CC1CCCCC1NC(=O)COC(=O)COc1ccccc1Cl (stereo not drawn) | 17.8 µM (active) |
| Cc1ccccc1Nc1nc2ccccc2s1 | 14.1 µM (active) |
| O=C(NC1CCCCC1)N1CCCCCCC1 | 14.1 µM (active) |
| O=C(CN1N=C(c2ccc(Cl)cc2)CCC1=O)NCc1ccc(F)cc1 | 5.82 µM (active) |
| NC(=O)COC(=O)CC12CC3CC(CC(Br)(C3)C1)C2 | 17.8 µM (active) |
| Cc1ncsc1CCOC(=O)C12CC3CC(CC(C3)C1)C2 | 15.8 µM (active) |
| Cc1ccc(CNC(=O)CN2N=C(c3ccccc3)CCC2=O)cc1 | 5.19 µM (active) |
| CC(NC(=O)COC(=O)Cc1ccsc1)C1CC2CCC1C2 (stereo not drawn) | 31.6 µM (active) |
| CC1Cc2ccccc2N1C(=O)COC(=O)c1cccnc1Cl (stereo not drawn) | 15.8 µM (active) |
| Cc1ccc(NCc2cccnc2)c(Br)c1 | 8.91 µM (active) |
| Clc1ccc(CNc2ccccn2)cc1 | 15.8 µM (active) |
| Cc1cc(C)cc(Oc2ccccc2CO)c1 | 14.1 µM (active) |
| O=C(Nc1cccc(Cl)c1)C1COc2ccccc2O1 (stereo not drawn) | 14.1 µM (active) |
| CCC1CCCCN1S(=O)(=O)Cc1ccccc1Cl (stereo not drawn) | 15.8 µM (active) |

| SMILES | Potency |
| --- | --- |
| Cc1ccc(NS(=O)(=O)N2CCOCC2)cc1Cl | 12.6 µM (active) |
| Cc1ccc(S(=O)(=O)NCCc2ccccc2)cc1 | 15.8 µM (active) |
| c1cc2cn[nH]c2cc1NC1CCCCCC1 | 15.8 µM (active) |
| CC(C)(C)c1ccc(OCCC(=O)NC2=NCCS2)cc1 | 20 µM (active) |
| O=C(CSc1nnnn1C1CCCCC1)Nc1nc2c(s1)CCCC2 | 31.6 µM (active) |
| O=C(CCNc1cccc(Cl)c1)c1cccs1 | 17.8 µM (active) |
| CC1CCCCC1NC(=O)COC(=O)c1ccc(N(C)C)cc1 (stereo not drawn) | 11.2 µM (active) |
| Cc1cccc(Nc2nc(Cl)ncc2F)c1C | 28.2 µM (active) |
| Cc1ccc(C2=NN(CC(=O)NCc3cccs3)C(=O)CC2)cc1 | 7.08 µM (active) |
| COc1cccc(C(=O)COC(=O)CCC(=O)c2ccccc2)c1 | 7.94 µM (active) |
| Cc1ccc(SCC(=O)N2N=CCC2c2ccccc2)cc1 (stereo not drawn) | 15.8 µM (active) |
| O=C(NC12CC3CC(CC(C3)C1)C2)c1ccco1 | 14.1 µM (active) |
| O=C(CCC1CCCCC1)Nc1nncs1 | 15.8 µM (active) |
| N#Cc1ccc(NC(=O)COC(=O)CNC(=O)C2CCCCC2)cc1 | 15.8 µM (active) |
| CCOC(=O)c1c(C(C)(C)C)oc2ccc(O)cc12 | 39.8 µM (active) |
| O=C(O)Cc1csc(Nc2cccc(Cl)c2)n1 | 12.6 µM (active) |
| Cc1cc(OC(C)C)c2c(-c3ccccc3)cc(=O)oc2c1 | 35.5 µM (active) |
| Cc1ccc(CN=C2Nc3ccccc3CS2)cc1 | 14.1 µM (active) |
| COc1cccc(NC(=O)N2CCCCCC2)c1 | 14.1 µM (active) |
